# Measured values published in PubChem BioAssay (Tox21).
# Results filed as inconclusive are left out. Entries that show only a call come without a potency. Activity calls are given as the source filed them. Calls come from the whole dose curve; as a rule, active = well fitted cell-killing curve with a large enough effect in the repeat runs; inconclusive = weak or mixed curves, or effect the other way; inactive = flat fitted curve, though single readings scatter.
# How the values were obtained:
# [1] = cAMP Responsive Elements (CRE) small molecule antagonists, cell-based qHTS assay: qHTS cell viability counter screen (AID 2060913); details: CRE-bla HEK293T viability, CellTiter-Glo luminescence, 5 h; series mostly up to 92.4 µM; note: nearly all actives have a fitted effect of over 40% in size
# Procedure, shortened: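 CRE-bla HEK293T cells (2,000/well, 18 h) given compound plus NKH477 0.25 uM final for 3 h at 37C; viability counter-screen by CellTiter-Glo luminescence in same wells after 30 min.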
# [2] = cAMP Responsive Elements (CRE) small molecule agonists, cell-based qHTS assay: qHTS cell viability counter screen (AID 2060914); details: CRE-bla HEK293T viability, CellTiter-Glo luminescence, 5 h; series mostly up to 92.4 µM; note: nearly all actives have a fitted effect of over 50% in size
# Procedure, shortened: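 In the same wells as the reporter read, viability of CRE-bla HEK 293T cells was quantified by CellTiter-Glo luminescence after a 3 h compound exposure.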
Compound,Potency [1],Potency [2]
CCC(C)(C)C1CCCCC1OC(C)=O (centres undefined),inactive,inactive
CC(C)=CCC1=C(O)c2ccccc2C(=O)C1=O,inactive,inactive
C[Si](C)O[Si](C)(C)O[Si](C)(C)O[Si](C)C,inactive,inactive
N#CCc1cccc(C(F)(F)F)c1,inactive,inactive
CC(C)(C)c1cccc(C(C)(C)C)c1O,inactive,inactive
Cc1ccc(N/N=c2\c(=O)cc/c(=N\Nc3ccc(S(=O)(=O)O)cc3)c2=O)c(C)c1,inactive,inactive
CC1=CC(=O)[C@H]2C[C@@H]1C2(C)C,inactive,inactive
